Compound activity as filed in PubChem.
dFosB act-1 – enhances mouse delta FosB homodimer DNA binding; P13346; purified delta FosB, TAMRA-CDK5 oligo fluorescence polarization; percent of positive-control signal above neutral wells; activation, % at 25 µM; 340,000 tested, 0.99% active; AID 493131;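 active = mean activation above about 17%, with every replicate also reaching it, limit read from the data, passing the limit was not always enough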
Target sequence (P13346 whole entry, looked up): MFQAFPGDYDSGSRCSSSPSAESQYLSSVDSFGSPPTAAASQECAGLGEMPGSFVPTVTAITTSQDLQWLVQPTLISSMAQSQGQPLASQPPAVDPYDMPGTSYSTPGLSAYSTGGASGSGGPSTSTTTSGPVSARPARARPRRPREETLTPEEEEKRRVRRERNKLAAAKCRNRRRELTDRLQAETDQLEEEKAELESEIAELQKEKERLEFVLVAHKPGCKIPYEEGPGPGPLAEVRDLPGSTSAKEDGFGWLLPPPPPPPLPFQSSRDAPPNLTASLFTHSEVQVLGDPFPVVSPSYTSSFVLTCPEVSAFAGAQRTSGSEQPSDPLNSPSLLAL
MEKK2 WT-MEK5 – raises or lowers MEK5 binding to wildtype human MEKK2 PB1 domain; AID 1531; 290,000 tested, 1.1% active; binding response (% of control), % at 10 µM; bead flow cytometry, Alexa488-MEK5 binding to MEKK2 WT; actives lie on both sides; in the data active = binding response below about 67% or above about 130%
MEKK2 mut-MEK5 – signal of MEK5 binding to mutant human MEKK2 PB1 domain; bead flow cytometry, Alexa488-MEK5 binding to MEKK2 mutant; percent response, % at 10 µM; 290,000 tested, 0.35% active; in the data active = percent response above about 24%, passing the limit was not always enough
DNA FID counter – counter-screen for HCV NS3 helicase inhibitors: DNA intercalator displacement; DNA fluorescent intercalator displacement, fluorescence; inhibition, % at 7.9 µM; 290,000 tested, 0.17% active; in the data active = inhibition above about 37%;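 note: higher means more ethidium bromide displaced from hairpin DNA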
MEKK3 PB1 HTS – modulators (inhibitors or enhancers) of MEK5 binding to human MEKK3 PB1 domain; bead-based flow cytometry, Alexa488-MEK5 binding to MEKK3; actives lie on both sides; 0 = blocked by unlabeled MEK5, 100 = vehicle; binding response (% of control), % at 10 µM; 290,000 tested, 1.4% active; Q99759;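 active = binding response more than 3 SD above or below the average of its plate-row segment, actives on both sides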;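 note: Alexa488 bead fluorescence after subtracting the streptavidin-only scavenger bead signal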
dFosB act-2 – activators of mouse delta FosB homodimer DNA binding | shares compounds with dFosB act-1 | activation, % at 24.9 µM | 2,400 tested, under 10 active | purified delta FosB, TAMRA-CDK5 oligo fluorescence polarization; normalised: neutral wells 0, positive control 100;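 active = highest replicate activation at or above 34% and every replicate reaching that threshold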;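 note: higher polarization means more probe DNA bound by delta FosB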
Numbers stand for hits; - = inactive; . = no result shown. Compounds with a hit are over-represented: about 2.9% of the library has one in this group of screens.

SMILES | dFosB act-1 | MEKK2 WT-MEK5 | MEKK2 mut-MEK5 | DNA FID counter | MEKK3 PB1 HTS | dFosB act-2
CCC1CCc2sc(C(=O)NC3CCN(Cc4ccccc4)CC3)cc2C1 (configuration not stated) | 29.0 | . | . | . | . | -
O=C(Cn1cc(C(F)(F)F)cc(Cl)c1=O)NCc1ccc(Cl)cc1Cl | 46 | - | - | - | - | -
O=C(COc1ccccc1[N+](=O)[O-])Nc1ccc(NC(=O)c2cc3ccccc3o2)cc1 | 54.1 | - | - | - | - | -
Cc1cc(C)c(NC(=O)Cn2c(=O)c3cccn3c3ccccc32)c(C)c1 | 39.2 | - | - | - | - | -
CC1CCCN(CCCOc2ccc(Cl)cc2Br)C1 (configuration not stated) | - | - | - | - | - | .
Cc1cc2cc(CNC(=O)Cc3cccs3)ccc2n1C | - | - | - | . | - | .
CC(/C=N/NC(=O)c1sc(N)nc1C)=C\c1ccccc1 | - | - | - | - | - | .
CS(=O)(=O)c1ccc2nc(NC(=O)c3ccc(NS(=O)(=O)c4ccc(F)c(F)c4)cc3)sc2c1 | 35.5 | - | - | - | - | -
O=C(CN1C(=O)c2cccc([N+](=O)[O-])c2C1=O)N1CCN(S(=O)(=O)c2ccccc2)CC1 | - | . | . | . | . | .
COc1ccc(/C=N/NC(=O)c2cc(-c3ccc4c(c3)OCO4)n[nH]2)cc1OC | 73 | - | - | - | - | -
Cc1cnc(NC(=O)Cc2ccccc2Cl)s1 | - | - | - | - | - | .
COc1ccc(-c2csc3ncnc(N4CCN(c5ccc(OC)cc5)CC4)c23)cc1 | - | - | - | - | - | .
CCc1ccc(NC(=O)Cn2c(=O)c3cccn3c3ccccc32)cc1 | 32.2 | - | - | - | - | -
Cc1ccc2nc(-c3ccc(NC(=O)COC(=O)c4ccc(Br)o4)cc3)sc2c1 | 35.3 | - | - | - | - | -
Nc1c(N(CCC2=CCCCC2)C(=O)COc2ccc(F)cc2Cl)c(=O)[nH]c(=O)n1Cc1ccccc1 | 29 | . | . | . | . | -
CCOc1ccc(-n2nc3ccc(NC(=O)c4ccc5c(c4)OCCO5)cc3n2)cc1 | 98.6 | - | - | - | - | -
CCOc1cc(C)c(Cl)cc1S(=O)(=O)n1ccnc1 | - | - | - | - | - | .
CC(=O)c1sc(NC(=O)C2CCCN2S(=O)(=O)c2ccccc2F)nc1C (configuration not stated) | 20.8 | . | . | . | . | -
CCOc1ccc(NC(=O)CCC(=O)NNC(=O)COc2ccc(C)cc2)cc1 | - | - | - | - | - | .
Cc1c(NC(=O)CC2NC(=O)NC2=O)c(=O)n(-c2ccccc2)n1C (configuration not stated) | . | - | - | - | - | .
Cc1ccc(S(=O)(=O)N2CCN(S(=O)(=O)c3c(C)n[nH]c3C)CC2)cc1C | 32 | . | . | . | . | -
Cc1cc(C)c(S(C)(=O)=O)c(Oc2cccc(C(F)(F)F)c2)n1 | - | - | - | - | - | .
O=C(CC1S/C(=N/N=C/c2c[nH]c3ccc(OCc4ccccc4)cc23)NC1=O)Nc1ccccc1 (configuration not stated) | 32.5 | - | - | - | - | -
CCc1nnc(NC(=O)c2c(OC)cccc2OC)s1 | - | - | - | - | - | .
O=C(Nc1ccc(S(=O)(=O)NC2=NCCCCC2)cc1)c1ccc(=O)[nH]c1 | - | - | - | - | - | .
SMILES | dFosB act-1 | MEKK2 WT-MEK5 | MEKK2 mut-MEK5 | DNA FID counter | MEKK3 PB1 HTS | dFosB act-2
CCOC(=O)C1(Cc2cccc(F)c2)CCN(Cc2cnn(CC)c2)CC1 | - | - | - | - | - | .
COc1c(/C=N/Nc2nc(N3CCCCC3)nc(N3CCCCC3)n2)cccc1[N+](=O)[O-] | - | - | - | - | - | .
Cc1nc(NC(=O)/C=C/c2ccccc2)sc1C(=O)Nc1ccccc1Cl | 38.7 | - | - | - | - | -
O=C(N/N=C\c1ccc(CNS(=O)(=O)c2ccc(Cl)cc2)o1)C(=O)Nc1ccc(Oc2ccccc2)cc1 | - | - | - | - | - | .
O=S1(=O)N=C(Nc2ccc(S(=O)(=O)N3CCCCC3)cc2)c2ccccc21 | 47 | - | - | - | - | -
O=C(NC(Cc1ccccc1)c1nc2ccccc2[nH]1)c1ccc(Cl)c([N+](=O)[O-])c1 (configuration not stated) | 31 | - | - | - | - | -
CC(=O)Nc1ccc(Nc2cc(C)nc3c(-c4ccc(Cl)cc4)cnn23)cc1 | 18 | - | - | - | - | -
Cc1ccc(S(=O)(=O)N2CCN(C(=O)COC(=O)/C=C/c3ccc([N+](=O)[O-])cc3)CC2)c(C)c1 | 24.0 | . | . | . | . | -
Cc1occc1-c1nnc(SCC(=O)Nc2ccccc2)n1Cc1ccccc1 | - | - | - | - | - | .
S=C(NCc1ccc2c(c1)OCO2)Nc1ccc(-c2nc3ccccc3[nH]2)cc1 | 32 | - | - | - | - | -
O=C(/C=C/c1ccc([N+](=O)[O-])cc1)Oc1ccc(/C=N/NC(=O)c2ccncc2)cc1 | 26.3 | - | - | - | - | -
O=C(NCc1ccccn1)c1ccc2c(=O)n3nc(Nc4ccccc4)sc3nc2c1 | 26.8 | - | - | - | - | -
Cc1cccc(NC(=O)c2cc3c(=O)n4ccccc4nc3s2)c1 | 16 | - | - | - | - | -
CNc1c(NS(=O)(=O)c2ccc(OC)c(Cl)c2)c(=O)oc2ccccc12 | 64.5 | - | - | - | - | -
O=C(CCC(=O)Nc1ccc(Cl)cc1Cl)NNC(=O)Nc1ccccc1 | 34 | - | - | - | - | -
O=C(CSc1ccc(-c2nc3ccccc3[nH]2)cn1)Nc1ccc2c(c1)OCCO2 | 40 | - | - | - | - | -
CCOc1ccc(NC(=O)CCC(=O)NNC(=O)Nc2cccc(Cl)c2)cc1 | 34 | - | - | - | - | -
COc1cc(NC(=O)c2cccc(C)c2)c(Cl)cc1[N+](=O)[O-] | - | - | - | - | - | .
C1CCN(CC2CCCCN2)CC1 (configuration not stated) | - | . | . | . | . | .
COC(c1ccccc1)c1nnc(CCC(=O)N(C)Cc2cccc(-n3cccn3)c2)o1 (configuration not stated) | - | - | - | - | - | .
COc1ccc(N(CC(=O)NCCC(C)C)C(=O)c2snc(C(=O)NC3CCCCC3)c2N)c(OC)c1 | - | - | - | - | - | .
Cc1nn2c(N3CCN(C4CCCC4)CC3)cc(C(C)(C)C)nc2c1-c1ccccc1 | - | - | - | - | - | .
O=C(CC1C(=O)NCCN1Cc1ccc(F)cc1)NC1CCCCCCC1 (configuration not stated) | - | - | - | - | - | .
Cc1occc1C(=O)N/N=C/c1ccc(OCc2ccccc2)cc1 | 30 | - | - | - | - | -
NNC(=O)Cn1c(-c2nonc2N)nc2ccccc21 | - | - | - | - | - | .
C=CCc1c(OC)ccc2c1c(S(=O)(=O)c1ccc(C)cc1)cn2COC | - | - | - | - | - | .
COc1ccccc1NC(=O)Cn1nnc(C(=O)NCCc2ccccc2)c1N | 39.7 | - | - | - | - | -
O=C(Nc1nc2ccc(SC(F)F)cc2s1)c1ccc(NS(=O)(=O)c2ccc(F)c(F)c2)cc1 | 38.2 | - | - | - | - | -
